Hit rate of the full screen: of about 3,600 compounds, about 900 (25%) were called active. The rule behind the calls is not given here. Only a sample is shown. Measured potencies and affinities stand elsewhere.
Each compound was assayed against Protein Tat (Human immunodeficiency virus type 1 group M subtype B (isolate HXB2)) (UniProt P04608) (assay: HIV-1 Tat–TAR interaction blockers – biochemical, fluorescence polarization, FAM-labeled TAR RNA, counter-screen for Vif-APOBEC3G degradation inhibitor project, dose response (AID 1117361)). Conditions: Tat-TAR RNA binding; series mostly up to 100 µM.

| SMILES | outcome |
| --- | --- |
| O=C(Nc1ccc(C(=O)N2CCOCC2)cc1)c1ccccc1[N+](=O)[O-] | inactive |
| Cc1c(C(=O)Nc2cccc([N+](=O)[O-])c2)csc1-c1ccccc1 | inactive |
| O=C(C1CCN(S(=O)(=O)N2CCOCC2)CC1)N1CCN(Cc2ccc3c(c2)OCO3)CC1 | inactive |
| CN(CCO)CC(O)CN(c1ccccc1)c1ccccc1 (stereo not drawn) | inactive |
| CCOC(=O)c1c(Nc2ccccc2N)cc(C)nc1C | inactive |
| COC(=O)c1c[nH]n2c(=O)c(Cc3ccc(F)cc3Cl)c(C)nc12 | inactive |
| O=C(CCc1nc(-c2ccccc2F)no1)NC1CCCCCC1 | inactive |
| CCOc1ccc(N(CC(=O)Nc2ccccc2C(=O)NCc2ccco2)S(C)(=O)=O)cc1 | inactive |
| CC1CN(Cc2cc(=O)[nH]c(C3CC3)n2)CC(C)O1 (stereo not drawn) | inactive |
| Cn1c(Cn2c(=O)sc3ccccc32)nnc1SCC(=O)NCc1ccc(F)cc1 | inactive |
| Cc1cc(=O)oc2cc(OCC(=O)NCc3cccnc3)ccc12 | inactive |
| Fc1cc(F)cc(NC(=S)NCCCN2CCOCC2)c1 | inactive |
| COC(=O)c1ccccc1NC(=O)c1noc2c1CCC2 | inactive |
| COc1ccccc1NC(=O)CSc1nnc(C)n1CCc1ccccc1 | inactive |
| COc1ccc(C2CC(c3cccs3)n3nc(N)nc3N2)cc1 (stereo not drawn) | inactive |
| Cc1ccc(C2CC(c3cccc(Cl)c3)n3nc(N)nc3N2)cc1 (stereo not drawn) | inactive |
| CCOc1cc(C)nc(NCCc2ccc(OC)c(OC)c2)n1 | inactive |
| COc1cc(CNCCc2ccccc2F)ccc1OCc1ccc(Cl)nc1 | inactive |
| Cc1ccc(NC(=O)C(C)NC(=O)OCc2ccccc2)cc1C (stereo not drawn) | inactive |
| Cc1cc(=O)[nH]c2c1c(C)nn2C1CCCCC1 | inactive |

| SMILES | outcome |
| --- | --- |
| O=C(CC1SCCNC1=O)Nc1ccc(Cl)cc1 (stereo not drawn) | inactive |
| Fc1cccc(-c2cc3nc4c(c(NCc5ccco5)n3n2)CCCC4)c1 | inactive |
| CSc1nc(NCCCO)c2c3c(sc2n1)CN(C)CC3 | inactive |
| CCC1=NN2C(=N)/C(=C\c3cccn3-c3cccc(Cl)c3)C(=O)N=C2S1 | inactive |
| COc1ccc(NC2CS(=O)(=O)CC2NCc2ccco2)cc1 (stereo not drawn) | inactive |
| COc1cccc(S(=O)(=O)N2CCN(c3ccccc3F)CC2)c1 | inactive |
| COc1ccccc1CNC(=O)COC(=O)c1ccc(NC(N)=O)cc1 | inactive |
| O=S(=O)(NCc1ccc2c(c1)OCO2)c1cccc(S(=O)(=O)N2CCOCC2)c1 | inactive |
| COCCN1Cc2cccc(C(=O)NCc3ccccn3)c2C1=O | inactive |
| Cc1cccc(N2CCN(CC(O)COc3ccc(Cl)cc3)CC2)c1 (stereo not drawn) | inactive |
| COCC(=O)NC1CCN(CC(=O)Nc2ccc(OC)cc2[N+](=O)[O-])CC1 | inactive |
| CC(=O)NS(=O)(=O)c1cccnc1Nc1cccc(Cl)c1 | inactive |
| CCc1nnc(NC(=O)c2ccc3c(c2)C(=O)N(C(C)(C)C)C3=O)s1 | inactive |
| N#Cc1cccc(Oc2ccc(S(=O)(=O)N3CCCC3)cn2)c1 | inactive |
| NC(=O)C1CCCN(CC(=O)Nc2ccccc2C(=O)NC2CC2)C1 (stereo not drawn) | inactive |
| COC(=O)Cc1cc(=O)n(-c2nc3ccccc3[nH]2)[nH]1 | inactive |
| Cc1cccc(N(CC(=O)N/N=C/c2ccc(OCC(=O)NCc3ccco3)cc2)S(C)(=O)=O)c1C | inactive |
| Cc1ccc(CNC(=O)COc2ccc3c(c2)CCC3)cc1 | inactive |
| CCn1c(CNc2ccc(C)cc2)nnc1SCC(=O)NCc1ccccc1 | inactive |
| CCc1ccc(CNCc2cccnc2)cc1 | inactive |

| SMILES | outcome |
| --- | --- |
| COc1ccc(OC)c(-c2cc(C(=O)NCc3cccs3)no2)c1 | inactive |
| CC1(C)Oc2ccc(C(=O)NC3CCCC3)cc2N(CC(=O)N2CCOCC2)C1=O | inactive |
| COc1cc(SC)ccc1C(=O)Nc1c(C)cccc1C | inactive |
| CC(Oc1ccc(Cl)cc1)C(=O)Nc1ncccn1 (stereo not drawn) | inactive |
| N[C@@H](Cc1c[nH]c2ccccc12)C(=O)O | inactive |
| O=C(CCc1c[nH]c2ccccc12)NC1CC1 | inactive |
| Cc1cccc(C)c1N1C(=O)C2ON(c3ccccc3)C(c3ccncc3)C2C1=O (stereo not drawn) | inactive |
| Cc1nn(CC(=O)NCc2ccccc2Cl)c(C)c1[N+](=O)[O-] | inactive |
| O=C(Nc1cnn(Cc2c(Cl)cccc2Cl)c1)c1ccc([N+](=O)[O-])cc1 | inactive |
| Cc1sc2ncnc(OCC(=O)N3CCN(S(=O)(=O)c4ccc(Cl)cc4)CC3)c2c1C | inactive |
| CC(C)c1nc2sc3c(NCc4ccco4)ncnc3c2c2c1COC(C)(C)C2 | inactive |
| CCC(=O)Nc1cc2c(cc1C(=O)CC)OCCO2 | inactive |
| CCCC(=O)NC1=C(Cl)C(=O)c2ccccc2C1=O | inactive |
| Cc1ccc(S(=O)(=O)Nc2ccc3nc(C)sc3c2)cc1 | inactive |
| CCN1CCN(c2ccc(NC(=O)Cc3ccccc3)cc2)CC1 | inactive |
| COc1ccc(N2CCN(C(=O)COc3ccccc3)CC2)cc1 | inactive |
| CCOc1ccc(S(=O)(=O)Nc2ccc(S(=O)(=O)N3CCCCC3)cc2)cc1 | inactive |
| CC(=O)N1CCN(c2ccc(NCc3ccc4c(c3)OCO4)cc2)CC1 | inactive |

Source: PubChem BioAssay AID1117361 (Southern Research Institute, 2015)
